Only a selection was taken, and hits are over-represented in it overall.
Pf Dd2 inh: Plasmodium falciparum Dd2 growth inhibition | P. falciparum Dd2 growth, SYBR Green, 72 h | Potency, µM (doses to about 28.9 µM), for inactives: top-dose activity, negative = inhibition, usual class: inhibitors | hit rate 4.3% among 120,000 | AID 1347417; active = well fitted inhibition curve with a large enough effect;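 note: plate controls were DMSO vehicle for no effect and reference drug for full effect; nearly all actives have a fitted effect of over 65% in size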
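Readout: SYBR Green fluorescence, 485 nm excitation, 535 nm emission, after ~16 h lysis at 37C. Before that, Dd2-infected red cells (2.5% hematocrit) grew 72 h with compound, 29 uM top final concentration.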
Active calls of the source: *; i = inactive; [ ] = dose if it differs, or a comment. Potency is the fitted concentration of half-maximal effect.

SMILES	Pf Dd2 inh
COc1cccc(CN2CCc3c(cc(C(=O)N4CCN(CC(C)C)CC4)n3C)C2)c1	6.31µM*
COc1cccc(N2C(=O)N[C@@H]3CCN(C(=O)c4cccs4)[C@@H]3C2=O)c1	5.5%[44.1 µM]
O=C([C@@H]1C[C@H](Oc2ccccc2)CN1C(=O)NC1CCCCC1)N1CCOCC1	23.8%
COCCNC(=O)[C@H]1C[C@H](Oc2ccccc2)CN1C(=O)NCc1ccc(F)cc1	-5.6%
CCOC(=O)N1CCc2c(sc(NCc3cccc(F)c3)c2C(=O)Nc2ccc(OCC)cc2)C1	12.6µM*
Cc1ncccc1C(=O)N1CCCN(Cc2ccncc2)C(c2ccccc2)CC(=O)NCC1 (configuration not stated)	11.2µM*
CCOc1ccc(-c2cc(OC(=O)c3ccc(OC)cc3)c3c(C)oc(C)c3c(=O)c2)cc1	10µM*
COc1ccc(CCNC(=O)Cn2cccc2-c2nc(-c3ccc(F)cc3)no2)cc1OC	i
COCCNc1ncc(-c2ccc(N3CCOCC3)cc2)c2c1OCC2	23.0%[44.1 µM]
O=C1NC2(CCN(Cc3ccc(F)cc3)CC2)COc2ccccc21	3.16µM*
Cc1ccc(C)c(NC(=O)N2CC=C(c3c[nH]c4ccccc34)CC2)c1	3.98µM*
COc1ccc(CNC(=O)c2ccc3c(Cl)c4c(nc3c2)CCCC4)c(OC)c1	-12.1%
O=C(CC[C@@H]1CNC(=O)[C@@H]2C[C@H](NC(=O)Nc3ccc(F)cc3F)CN12)NCc1ccc(F)cc1	-13.1%
O=C(C1CC1)N1CC[C@H]2COC(=O)N2c2ccccc2C1	31.1%[44.1 µM]
CN(Cc1cn(-c2ccccc2)nn1)Cc1cnc2ccccn12	-0.2%
Cc1cccc(CN(C)C(=O)c2cc(-c3cnc(C)nc3)nc3cc(F)ccc23)n1	-10.3%
CCOc1cccc(C2c3c(-c4cc(C)ccc4O)n[nH]c3C(=O)N2Cc2ccco2)c1 (configuration not stated)	10µM*
COc1ccccc1CN1CCC(n2cc[nH]c2=O)CC1	5.7%[44.1 µM]
CCOCCCNC(=O)N1CC(Oc2ccc(-c3nc(-c4ccccc4)no3)cc2)C1	-18.2%[5.79 µM]
O=C(Cc1cccc(F)c1)N1CCC(Cc2nncn2-c2ccccc2)CC1	-8.8%
COCC(=O)NC[C@H]1OC[C@@H](NCc2ccccc2F)[C@@H]1O	1.1%[44.1 µM]
COc1ccc(OC2CN(C(=O)c3ccc4c(c3)OCO4)C2)cc1	16.9%
CC(=O)N[C@@H]1CN(Cc2ccc(OC(C)C)cc2)C[C@H]1CO	20.9%
O=C(c1ccncc1F)N1C[C@@H](COCC2CC2)[C@H](c2ccncc2)C1	-7.3%
CCc1ccccc1Nc1cc(C(=O)NCCCN(C)C2CCCCC2)c2ccccc2n1	-14.6%
SMILES	Pf Dd2 inh
O=C(C1CCC1)N1CCC2(CC1)CC(N(Cc1ccc(F)cc1)C1CC1)CCO2 (configuration not stated)	i
COC(=O)C1=C(C)N=C2SC=C(CC(=O)NC3CC4CCC3C4)N2C1c1ccsc1 (configuration not stated)	i
COc1cccc(-c2cc(-c3ccccc3)nc3c(C)noc23)c1	14.1µM*
CC(C)C[C@@H](NC(=O)[C@@H]1C[C@@H](NS(=O)(=O)c2cn(C)cn2)CCN1C(=O)COCC(=O)O)C(N)=O	16.0%
CSc1cccc(NC(=O)Cn2ccn3nc4c(c3c2=O)CCCCC4)c1	5.5%
COc1ccc(C(CNC(=O)c2oc3ccc(C)cc3c2C)N2CCOCC2)cc1 (configuration not stated)	-19.4%
COc1ccccc1-c1nc(C(=O)N(C)C)n2ccncc12	3.3%
COC(=O)[C@H](NC(=O)[C@@H]1[C@@H](NC(=O)Nc2cccc(OC)c2)CCN1C(=O)CSC)C(C)C	15.5%
Cc1cccc(NC(=O)Cc2csc(COc3cccc(C)c3)n2)c1	37.8%
CCOCCN1C(=O)COC[C@@H]1[C@H](O)c1ccc(NC(=O)COc2ccccc2)cc1	-25.5%[44.1 µM]
Cc1ccc(OCCn2c(COc3ccc(Cl)cc3)nc3ccccc32)cc1	0.3%
Cc1ccc(Cl)cc1Nc1nn2c(=O)c3ccc(C(=O)NC4CCC(C)CC4)cc3nc2s1 (configuration not stated)	-9.2%
Clc1cccc(CN2CC[C@H](c3nc4ccccc4s3)C2)c1	i
OCc1cccc(-c2ccc3ncc(Nc4cccc(C(F)(F)F)c4)n3n2)c1	-20.3%[44.1 µM]
COc1cccc(N2C(=O)NC(=NC3CCCCC3)C23CCN([S+](=O)([O-])c2cccc(C(F)(F)F)c2)CC3)c1	-26.9%
CC(C)NC(=O)CN1C(=O)NC2(CCC(C(C)(C)C)CC2)C1=O (configuration not stated)	i
CCC(=O)N1CCN(C2CCN(CCc3ccccc3)C2=O)CC1 (configuration not stated)	i
CCN(CC)S(=O)(=O)c1ccc(NC(=O)c2c(C)oc3ncnc(N4CCCCC4)c23)cc1	32.0%
COc1ccc2[nH]cc(CCNC(=O)c3cnn(-c4ccccc4Cl)c3C3CCN(C(=O)OC(C)(C)C)CC3)c2c1	5.62µM*
O=C(CC1=CCCCC1)N1CCC2(CC1)CN(c1ccncn1)CC2CO (configuration not stated)	i
O=C1NC2(CCN(C(=O)CCc3cccnc3)CC2)CC1c1ccccc1 (configuration not stated)	7.7%
CCN1CCC2(CCC1=O)CN(Cc1cc(C#N)n(CC)c1)CCN2C (configuration not stated)	-19.6%
CC(C)C[C@@H]1N[C@H](C(=O)NC2CCC2)Cc2cn(Cc3ccncc3)c3cccc1c23	-28.3%[44.1 µM]
O=C([C@@H]1C[C@H](F)CN1C(=O)NC1CCCC1)N1CCc2ccccc2C1	-21.6%
COc1ccc2c(c1)-c1nc(NC(=O)c3cc(OC)c(OC)c(OC)c3)sc1CC2	5.01µM*
SMILES	Pf Dd2 inh
O=C(Nc1ncc(-c2cccc(F)c2)c2c1OCC2)c1ccncc1	i
O=C(c1nc(-c2cccc(C(F)(F)F)c2)c2ccccn12)N1CCOCC1	-11.9%
Cc1ccc(C)c(NC(=O)CSc2nccn2-c2cccc(C)c2C)c1	3.55µM*
COc1ccc(CC(=O)NCCc2sc(-c3ccc(Cl)cc3)nc2C)cc1OC	i
CC(C)NC(=O)C[C@@H]1O[C@H](CNC(=O)C2CC2)[C@@H](O)[C@H]1O	24.8%[44.1 µM]
COc1ccccc1CN[C@H]1CC(C)(C)[C@@H]2C[C@@](C)(O)CC[C@]12CCC(=O)NCCN1CCOCC1	-17.2%
COCCNC(=O)C1c2ccccc2C(=O)N(Cc2ccccc2)C12CCCC2 (configuration not stated)	-2.5%
COC(=O)c1ccc(Cn2c(SCC(=O)NCc3ccccc3)nc3ccccc32)cc1	27.0%
COCCN1CCC2(CCC1=O)CN(Cc1cccc(Cl)c1)CCN2C (configuration not stated)	-12.6%
COc1ccc(NC(=O)CSc2c3c(nc4ccccc24)CCC3)cc1Cl	50.8%
O=C(c1ccncc1)N1CC2CCC(C1)N2Cc1cccc(-c2ccsc2)c1	7.6%
COc1ccc(C(=O)NCCn2cc(SCC(=O)Nc3ccc4c(c3)OCCO4)c3ccccc32)cc1OC	i
COCc1nnc2n1CCC(NC(=O)CCn1cccn1)CC2 (configuration not stated)	14.4%
Cc1ccc(C2NC(=O)N(CC(=O)Nc3ccc(C(C)C)cc3)C3=C2C(=O)OC3)cc1 (configuration not stated)	-20.0%
COCCOC1CCN(C(=O)NCCc2ccccc2)CC1	14.1%
O=C(C1CCCC1)N1CCCC(c2nc(C3CCOCC3)no2)C1 (configuration not stated)	6.5%
CC(C)(C)OC(=O)N1CCC(c2c(C(=O)NCc3cccs3)cnn2-c2cccc(F)c2)CC1	7.94µM*
CCOc1ccc(-c2nonc2NC(=O)c2ccco2)cc1	31.9%

Screens from PubChem.
